Assays:
Format in all cases: functional
[1] = system: Plasmodium falciparum; assay: GSK_TCMDC: Inhibition of Plasmodium falciparum 3D7 in whole red blood cells, using parasite LDH activity as an index of growth. Test compounds present at 2uM
[2] = system: Plasmodium falciparum; assay: GSK_TCMDC: Inhibition of Plasmodium falciparum Dd2 in whole red blood cells, using parasite LDH activity as an index of growth. Test compounds present at 2uM
[3] = system: HepG2; assay: GSK_TCMDC: Percent inhibition of human HepG2 cell line. Test compounds present at 10uM.

Row | SMILES | Inhibition [1] [%] | Inhibition [2] [%] | Inhibition [3] [%]
1 | CN1CCC(NCc2ccc(-c3ccc(C(F)(F)F)cc3)cc2)CC1 | 99 | 71 | 54
2 | CCCn1c(Sc2ccc(C#N)c([N+](=O)[O-])c2)nnc1-c1ccc(N(C)C)cc1 | 97 | 98 | 18
3 | CC(=O)Nc1nc(N)c2c(ccc3c2ccn3CC(C)C)n1 | 94 | 78 | 66
4 | Nc1ncc(-c2ccc(F)cc2)cc1-c1nc2ccc(Cl)cc2[nH]1 | 99 | 44 | 45
5 | Fc1ccc2c(NN=Cc3ccccc3)ccnc2c1 | 100 | 99 | 1
6 | O=C(O)C(F)(F)F.c1cc(CNC2CCN(CC3CCCCC3)CC2)cc(-n2ccnc2)c1 | 100 | 97 | 3
7 | COc1cc(Cc2cnc(N)nc2N)cc(OCCCCCC(N)=O)c1OC | 90 | 0 | 0
8 | O=C(NCCCCN1CCC(c2ccc3c(c2OCC2COCO2)CCCC3)CC1)c1ccc(-c2ccc(C(F)(F)F)cc2)cc1 (centres undefined) | 99 | 45 | 91
9 | O=C(NCc1cccc(F)c1)c1ccc(O)c(-c2cc(Cl)cc(Cl)c2)c1 | 99 | 99 | 0
10 | O=C1C2C(c3ccc(Cl)c(Cl)c3)N3CC(OCc4ccccc4)CC3(C(=O)O)C2C(=O)N1c1ccc(Br)cc1 (centres undefined) | 100 | 86 | 14
11 | COc1cc(F)c2nccc([C@@H](O)CN3CCC(NC(=O)OCc4ccccc4)C(F)C3)c2c1 (some centres undefined) | 99 | 100 | 44
12 | CCN(CC)/C(=N/C(=N)NCc1ccc(Cl)cc1Cl)NCCCCCCN/C(=N\C(=N)NCc1ccc(Cl)cc1Cl)N(CC)CC | 100 | 99 | 16
13 | O=C(/C=C/c1ccc(Cl)c(Cl)c1)N1CCC(CN2CCC(Cc3c[nH]c4ccccc34)CC2)CC1 | 98 | 13 | 24
14 | c1ccc(OCCCCN2CCCCC2)cc1 | 95 | 1 | 2
15 | O=C(/C=C/c1ccc(Cl)c(Cl)c1)NCCCCCN1CCCN(C(=O)Nc2ccc(Br)cc2)CC1 | 99 | 0 | 38
16 | CCN(CC)CCN(Cc1ccc(-c2ccc(C(F)(F)F)cc2)cc1)C(=O)Cn1c(CCc2c(F)ccc(F)c2F)nc(=O)c2ccccc21.O=C(O)C(O)C(O)C(=O)O | 98 | 62 | 44
17 | CN(C)/C(=N/C(=N)NCc1ccc(Cl)c(Cl)c1)NCCCCCCN/C(=N\C(=N)NCc1ccc(Cl)c(Cl)c1)N(C)C | 93 | 99 | 20
18 | CC(=O)Nc1csc(-c2cnc(/C=C(\C)C[C@@H]3OC[C@H](C[C@@H]4O[C@H]4[C@@H](C)[C@H](C)O)[C@@H](O)[C@H]3O)o2)c1 | 94 | 8 | 1
19 | COc1ccc(CNCc2ccc(-c3cccc(-c4nc5cc(C(F)(F)F)ccc5[nH]4)c3)cc2)cc1.O=C(O)C(F)(F)F | 100 | 100 | 59
20 | CCOC(=O)c1nc(-c2ccc(Cl)cc2)[nH]c1NC(=S)NCCCN1CCOCC1 | 92 | 33 | 22
21 | CC(=O)Nc1ccc(C2NC(=O)NC(c3ccccc3)=C2c2nc3ccccc3s2)cc1 (centres undefined) | 93 | 96 | 0
22 | c1ccc(CCNc2ncnc3c2[nH]c2ccccc23)cc1 | 95 | 94 | 50
23 | COc1ccc(NC(=O)C2c3ccccc3C(=O)N(CC(C)C)C2c2cccs2)cc1OC (centres undefined) | 100 | 98 | 6
24 | Cl.N#Cc1ccc2c(c1)CCN(CCC1CCC(NC(=O)/C=C/c3ccc4ccccc4c3)CC1)CC2 (centres undefined) | 97 | 12 | 20
25 | CN(C)Cc1ccc2cc(NC(=O)c3ccc(-c4ccc(Cl)cc4)cc3)ccc2n1.O=C(O)C(F)(F)F | 86 | 30 | 60
26 | CCC[C@@H]([C@@H](CC1CCCCC1)C(=O)N[C@H](C(=O)Nc1nccs1)[C@H](C)O)N(O)C=O | 99 | 75 | 0
27 | O=C(NC1CCN(c2ccc(F)cc2[N+](=O)[O-])CC1)c1cccs1 | 90 | 91 | 0
28 | CCCNCc1c(O)ccc2c(CNCCC)c(O)ccc12.Cl | 100 | 9 | 24

— ChEMBL document CHEMBL1157539, “Thousands of chemical starting points for antimalarial lead identification” (Nature, 2010)
